Assay results taken from PubChem BioAssay (EPA / NIEHS).
Active and inactive are the calls of the source. How the source made its calls: active means hit-call score of the fitted dose curve at least 0.9, where 1 is the maximum; inactive means score below 0.9.

Key:
Settings in all cases: mRNA level, 48 h; actives raise or lower the signal
[1] = read-out: JUN Transcription Factor, JUN (gene 3725); assay: LTEA_HepaRG_JUN: Life Technologies and Expression Analysis (LTEA) Assay for JUN Transcription Factor using HepaRG (AID 2283513)
Summary of the method: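 Cells plated 48 h, medium switched to serum-free induction medium, then dosed 48 h (100 uM top, half-log dilutions, 0.5% DMSO). RNA isolated; JUN measured by qRT-PCR against three housekeeping genes; gain or loss fitted relative to DMSO.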

[2] = read-out: Lipase C (LIPC), LIPC (gene 3990); assay: LTEA_HepaRG_LIPC: Life Technologies and Expression Analysis (LTEA) Assay for Lipase C (LIPC) using HepaRG (AID 2283514)
Summary of the method: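 Differentiated human HepaRG cells in serum-free induction medium were exposed in duplicate for 48 h to eight concentrations (top 100 uM, half-log steps, 0.5% DMSO). LIPC mRNA was quantified by TaqMan qRT-PCR, normalized to ACTB, GAPDH and POLR2A, with bidirectional fitting versus DMSO.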

[3] = read-out: Lipoprotein lipase (LPL), LPL (gene 4023); assay: LTEA_HepaRG_LPL: Life Technologies and Expression Analysis (LTEA) Assay for Lipoprotein lipase (LPL) using HepaRG (AID 2283515)
Summary of the method: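 Differentiated human HepaRG cells in serum-free induction medium were exposed in duplicate for 48 h to eight half-log concentrations (top 100 uM) in 0.5% DMSO. LPL mRNA was quantified by TaqMan qRT-PCR, normalized to ACTB, GAPDH and POLR2A.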

[4] = read-out: MicroRNA 122 (MIR122), gene 406906; assay: LTEA_HepaRG_MIR122: Life Technologies and Expression Analysis (LTEA) Assay for MicroRNA 122 (MIR122) using HepaRG (AID 2283516); further: the transcript read is the microRNA miR-122
Summary of the method: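 HepaRG plated 48 h, switched to serum-free induction medium, then treated in duplicate for 48 h (100 uM top, half-log steps, 0.5% DMSO vehicle). RNA isolated, qRT-PCR performed, concentration-response fitted both directions relative to DMSO.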

[5] = read-out: matrix metalloproteinase-10 (MMP10), MMP10 (gene 4319); assay: LTEA_HepaRG_MMP10: Life Technologies and Expression Analysis (LTEA) Assay for matrix metalloproteinase-10 (MMP10) using HepaRG (AID 2283517)
Summary of the method: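 HepaRG, collagen I, ~100,000 cells/well; serum-free induction medium; 48 h exposure, duplicate, 8-pt half-log to 100 uM, 0.5% DMSO. Readout: TaqMan qRT-PCR, normalized to ACTB/GAPDH/POLR2A; bidirectional fit vs DMSO.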

MYC, MYC (gene 4609) = assay: LTEA_HepaRG_MYC: Life Technologies and Expression Analysis (LTEA) Assay for MYC using HepaRG (AID 2283518)
Summary of the method: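 HepaRG, ~100,000 cells/well, collagen I; 48 h plating; serum-free induction medium; 48 h dosing, duplicate, 100 uM top, half-log, 0.5% DMSO; total RNA → qRT-PCR MYC; gain/loss fit vs DMSO.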

[6] = read-out: matrix metalloproteinase-3 (MMP3), MMP3 (gene 4314); assay: LTEA_HepaRG_MMP3: Life Technologies and Expression Analysis (LTEA) Assay for matrix metalloproteinase-3 (MMP3) using HepaRG (AID 2283519)
Summary of the method: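 Differentiated human HepaRG cells, plated 48 h on collagen I, were exposed in duplicate for 48 h in serum-free induction medium to eight half-log concentrations up to 100 uM in 0.5% DMSO. MMP3 mRNA was quantified by TaqMan qRT-PCR, normalised to ACTB, GAPDH and POLR2A.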

[7] = read-out: Paternally Expressed 10 (PEG10), PEG10 (gene 23089); assay: LTEA_HepaRG_PEG10: Life Technologies and Expression Analysis (LTEA) Assay for Paternally Expressed 10 (PEG10) using HepaRG (AID 2283520)
Summary of the method: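 HepaRG, 48 h post-plating → serum-free induction medium → 48 h chemical exposure (duplicate, 8-pt, max 100 uM, half-log, 0.5% DMSO) → lysis in RLT → TaqMan qRT-PCR for PEG10, ACTB/GAPDH/POLR2A normalisation.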

[8] = read-out: Nuclear factor NF-kappa-B p105 subunit (Homo sapiens) (UniProt P19838); assay: LTEA_HepaRG_NFKB1: Life Technologies and Expression Analysis (LTEA) Assay for Nuclear Factor Kappa B Subunit 1 (NFKB1) using HepaRG (AID 2283521);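 further: TaqMan qRT-PCR transcript normalised to ACTB GAPDH and POLR2A housekeeping genes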
Summary of the method: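 HepaRG, 48 h exposure; 8-pt half-log series from 100 uM in 0.5% DMSO; duplicates. Readout: NFKB1 mRNA by qRT-PCR (Fluidigm arrays), housekeeping-normalized. Gain/loss fit vs DMSO baseline.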

[9] = read-out: Protein phosphatase 2A (PPP2R4), PTPA (gene 5524); assay: LTEA_HepaRG_PPP2R4: Life Technologies and Expression Analysis (LTEA) Assay for Protein phosphatase 2A (PPP2R4) using HepaRG (AID 2283522)
Summary of the method: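 Readout is PPP2R4 transcript level by microfluidic qRT-PCR after 48 h chemical treatment of human HepaRG liver cells. Concentrations spanned 100 uM downward in half-log steps; gain or loss of signal was fitted relative to DMSO.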

[10] = read-out: solute carrier (SLC22A1), SLC22A1 (gene 6580); assay: LTEA_HepaRG_SLC22A1: Life Technologies and Expression Analysis (LTEA) Assay for solute carrier (SLC22A1) using HepaRG (AID 2283524)
Summary of the method: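 Human HepaRG cells were plated 48 h, switched to serum-free induction medium, then exposed in duplicate for 48 h to 8-point half-log series from 100 uM in 0.5% DMSO. SLC22A1 mRNA measured by qRT-PCR, normalized to ACTB/GAPDH/POLR2A, fitted bidirectionally versus DMSO.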

[11] = read-out: Pyruvate Dehydrogenase Kinase 4 (PDK4), PDK4 (gene 5166); assay: LTEA_HepaRG_PDK4: Life Technologies and Expression Analysis (LTEA) Assay for Pyruvate Dehydrogenase Kinase 4 (PDK4) using HepaRG (AID 2283525)
Summary of the method: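 Differentiated human HepaRG cells, pre-cultured 48 h, were exposed in duplicate for 48 h in serum-free induction medium to eight half-log concentrations up to 100 uM in 0.5% DMSO. PDK4 mRNA was quantified by qRT-PCR, normalized to ACTB, GAPDH and POLR2A, bidirectional fitting versus DMSO.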

[12] = read-out: NAD(P)H dehydrogenase [quinone] 1 (NQO1), NQO1 (gene 1728); assay: LTEA_HepaRG_NQO1: Life Technologies and Expression Analysis (LTEA) Assay for NAD(P)H dehydrogenase [quinone] 1 (NQO1) using HepaRG (AID 2283526)
Summary of the method: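 HepaRG, 48 h post-plating → serum-free induction medium → test chemical 48 h (duplicate, 100 uM top, half-log x8, 0.5% DMSO) → RNA isolation → qRT-PCR, ACTB/GAPDH/POLR2A normalization; bidirectional curve fit vs DMSO baseline.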

[13] = read-out: Nuclear factor erythroid 2-related factor 2 (Homo sapiens) (UniProt Q16236); assay: LTEA_HepaRG_NFE2L2: Life Technologies and Expression Analysis (LTEA) Assay for Nuclear factor erythroid 2-related factor 2 (NFE2L2) Transcription Factor using HepaRG (AID 2283527);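 on outcome: TaqMan qRT-PCR transcript level normalised to ACTB GAPDH and POLR2A housekeeping genes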
Summary of the method: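 Differentiated human HepaRG cells in serum-free induction medium were exposed for 48 h to eight concentrations (top 100 uM, half-log dilutions, 0.5% DMSO), in duplicate. NFE2L2 mRNA was quantified by TaqMan qRT-PCR, normalized to ACTB, GAPDH and POLR2A, with bidirectional fitting versus DMSO.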

[14] = read-out: succinate dehydrogenase complex iron sulfur subunit B (SDHB), SDHB (gene 6390); assay: LTEA_HepaRG_SDHB: Life Technologies and Expression Analysis (LTEA) Assay for succinate dehydrogenase complex iron sulfur subunit B (SDHB) using HepaRG (AID 2283528)
Summary of the method: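 Readout is SDHB transcript level by qRT-PCR, normalised to three housekeeping genes and fitted bidirectionally against 0.5% DMSO vehicle. Human HepaRG cells were treated for 48 h at up to 100 uM.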

[15] = read-out: solute carrier (SLCO1B1), SLCO1B1 (gene 10599); assay: LTEA_HepaRG_SLCO1B1: Life Technologies and Expression Analysis (LTEA) Assay for solute carrier (SLCO1B1) using HepaRG (AID 2283530)
Summary of the method: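 HepaRG, serum-free induction medium, 48 h dosing, 8-pt half-log from 100 uM, 0.5% DMSO vehicle, duplicates. Readout: SLCO1B1 mRNA, qRT-PCR, ACTB/GAPDH/POLR2A normalization; up or down fit vs DMSO.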

[16] = read-out: sulfotransferase 2A1 (SULT2A1), SULT2A1 (gene 6822); assay: LTEA_HepaRG_SULT2A1: Life Technologies and Expression Analysis (LTEA) Assay for sulfotransferase 2A1 (SULT2A1) using HepaRG (AID 2283531)
Summary of the method: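 Transcript levels of SULT2A1, quantified by qRT-PCR and normalized to three housekeeping genes, serve as the readout. Human HepaRG cultures receive test chemicals for 48 h at up to 100 uM in half-log steps, with 0.5% DMSO vehicle.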

[17] = read-out: Transforming Growth Factor (TGFA), TGFA (gene 7039); assay: LTEA_HepaRG_TGFA: Life Technologies and Expression Analysis (LTEA) Assay for Transforming Growth Factor (TGFA) using HepaRG (AID 2283532)
Summary of the method: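 Differentiated human HepaRG cells, plated 48 h then switched to serum-free induction medium, were exposed in duplicate for 48 h to 8-point half-log series from 100 uM in 0.5% DMSO. TGFA mRNA measured by qRT-PCR, normalized to ACTB/GAPDH/POLR2A, bidirectional fit versus DMSO.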

[18] = read-out: Phosphatase and tensin (PTEN), PTEN (gene 5728); assay: LTEA_HepaRG_PTEN: Life Technologies and Expression Analysis (LTEA) Assay for Phosphatase and tensin (PTEN) using HepaRG (AID 2283523)
Summary of the method: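 Differentiated human HepaRG cells, plated 48 h then switched to serum-free induction medium, were exposed in duplicate for 48 h to eight half-log concentrations up to 100 uM in 0.5% DMSO. PTEN mRNA measured by TaqMan qRT-PCR, normalized to ACTB/GAPDH/POLR2A, bidirectional fit versus DMSO.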

Chain of Nuclear factor erythroid 2-related factor 2 (Homo sapiens) (Q16236 whole entry, looked up): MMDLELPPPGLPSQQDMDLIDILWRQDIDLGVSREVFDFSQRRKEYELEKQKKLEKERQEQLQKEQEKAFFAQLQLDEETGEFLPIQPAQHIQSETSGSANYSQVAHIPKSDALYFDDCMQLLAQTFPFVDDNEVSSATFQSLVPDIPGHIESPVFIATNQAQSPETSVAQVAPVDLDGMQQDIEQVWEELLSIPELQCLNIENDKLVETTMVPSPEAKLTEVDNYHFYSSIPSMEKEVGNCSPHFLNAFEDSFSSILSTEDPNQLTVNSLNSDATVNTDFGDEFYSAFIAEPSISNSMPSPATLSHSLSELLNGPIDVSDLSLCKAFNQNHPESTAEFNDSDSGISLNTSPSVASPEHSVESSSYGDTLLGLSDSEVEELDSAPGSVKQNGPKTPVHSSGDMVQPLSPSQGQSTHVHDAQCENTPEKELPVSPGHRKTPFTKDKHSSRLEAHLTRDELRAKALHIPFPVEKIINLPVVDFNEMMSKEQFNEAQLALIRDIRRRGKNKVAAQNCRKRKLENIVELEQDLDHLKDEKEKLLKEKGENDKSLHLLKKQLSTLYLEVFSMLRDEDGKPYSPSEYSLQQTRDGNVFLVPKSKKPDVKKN
Chain of Nuclear factor NF-kappa-B p105 subunit (Homo sapiens) (P19838 whole entry, looked up): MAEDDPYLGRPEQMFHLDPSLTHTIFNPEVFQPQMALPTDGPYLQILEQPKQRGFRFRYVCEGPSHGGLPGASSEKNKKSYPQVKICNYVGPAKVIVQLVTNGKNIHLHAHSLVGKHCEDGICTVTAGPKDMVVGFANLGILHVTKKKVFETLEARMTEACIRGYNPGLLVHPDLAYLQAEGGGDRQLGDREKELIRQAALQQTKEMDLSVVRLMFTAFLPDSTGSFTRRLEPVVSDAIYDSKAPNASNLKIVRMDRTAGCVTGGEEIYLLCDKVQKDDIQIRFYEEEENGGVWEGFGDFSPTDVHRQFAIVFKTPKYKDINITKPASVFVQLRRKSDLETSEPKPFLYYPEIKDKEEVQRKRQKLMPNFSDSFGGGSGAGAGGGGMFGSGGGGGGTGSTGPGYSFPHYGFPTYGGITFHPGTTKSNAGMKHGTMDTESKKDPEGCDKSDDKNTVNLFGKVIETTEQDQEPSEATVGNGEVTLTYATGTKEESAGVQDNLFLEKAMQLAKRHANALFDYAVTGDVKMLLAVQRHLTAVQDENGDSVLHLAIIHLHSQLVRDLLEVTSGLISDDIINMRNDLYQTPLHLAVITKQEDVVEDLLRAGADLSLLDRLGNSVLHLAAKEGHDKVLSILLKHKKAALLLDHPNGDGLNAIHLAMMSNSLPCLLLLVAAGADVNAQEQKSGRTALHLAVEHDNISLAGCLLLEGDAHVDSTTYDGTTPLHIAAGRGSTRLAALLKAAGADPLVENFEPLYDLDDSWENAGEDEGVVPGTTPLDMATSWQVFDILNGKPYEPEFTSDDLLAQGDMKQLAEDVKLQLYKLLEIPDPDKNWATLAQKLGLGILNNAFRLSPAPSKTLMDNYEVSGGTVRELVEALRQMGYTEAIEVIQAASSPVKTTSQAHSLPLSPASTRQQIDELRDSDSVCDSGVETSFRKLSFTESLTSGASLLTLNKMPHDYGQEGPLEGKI

COC(=O)C(C)Oc1ccc(Oc2ccc(Cl)cc2Cl)cc1 (stereo not given)
outcome [1]: inactive | outcome [2]: inactive | AC50 [3]: 27.6 µM (active) | outcome [4]: inactive | outcome [5]: inactive | outcome (MYC, MYC (gene 4609)): inactive | outcome [6]: inactive | AC50 [7]: 10.4 µM (active) | outcome [8]: inactive | outcome [9]: inactive | AC50 [10]: 50 µM (active) | AC50 [11]: 32.6 µM (active) | outcome [12]: inactive | outcome [13]: inactive | outcome [14]: inactive | outcome [15]: inactive | outcome [16]: inactive | outcome [17]: inactive

COC(=O)c1ccccc1C(=O)OC
outcome [1]: inactive | outcome [2]: inactive | outcome [3]: inactive | outcome [4]: inactive | outcome [5]: inactive | outcome (MYC, MYC (gene 4609)): inactive | outcome [6]: inactive | outcome [7]: inactive | outcome [8]: inactive | outcome [9]: inactive | outcome [18]: inactive | outcome [10]: inactive | outcome [11]: inactive | outcome [12]: inactive | outcome [13]: inactive | outcome [14]: inactive | outcome [15]: inactive | outcome [16]: inactive | outcome [17]: inactive

CCCC1COC(Cn2cncn2)(c2ccc(Cl)cc2Cl)O1 (stereo not given)
outcome [1]: inactive | AC50 [2]: 35.8 µM (active) | AC50 [3]: 27.8 µM (active) | AC50 [4]: 49.5 µM (active) | AC50 [5]: 77.8 µM (active) | AC50 (MYC, MYC (gene 4609)): 35.4 µM (active) | AC50 [6]: 89.4 µM (active) | AC50 [7]: 15 µM (active) | outcome [8]: inactive | outcome [9]: inactive | AC50 [10]: 40.5 µM (active) | AC50 [11]: 12.3 µM (active) | AC50 [12]: 50 µM (active) | AC50 [13]: 83.6 µM (active) | outcome [14]: inactive | AC50 [15]: 62.8 µM (active) | AC50 [16]: 59 µM (active) | AC50 [17]: 50 µM (active)
